# From the OligoGym collection
# Target: ADRA2B
# Assay: pooled miR-30 sensor sort-seq; sequence = guide strand
# Conditions: shRNA
# Further: reference of the scale not given here.
row,Sequence,sensor-assay potency score (higher = more potent)
1,TCCTGGTTGAGCTTGCACTGGG,-0.653
2,TTCCAAATCTAGCAGGTCCATC,-1.43
3,ATAACAGGGTTCAGTGAGCTGT,-0.793
4,TACTCTGGCCTCAACAACCCAC,-0.575
5,TTGGCGATCAGGTAGATGCGCA,-0.201
6,TTGAAATAGTGATTCTGTCTGC,0.106
7,AAGGTGAAGCGCTTCTCCCGGG,-0.311
8,TAACTTGAAATAGTGATTCTGT,0.986
9,TCGAGCGCCAGGTACACCTCGC,-0.894
10,TACACCTCGCACCACGTGCGCC,-1.33
11,AACGCCAATGACCACAGCCAGC,-1.54
12,AAGATGGTGTAGATAACAGGGT,-0.352
13,TTCGAGTGTCCGTTGACCTCTC,0.0234
14,TCATCTTAGACTGTTGCCGAGG,-0.739
15,TAGACAAGGATCATGATGAGGC,0.0762
16,TTTTTGGTTCTCTAGTGTGTTC,-1.08
17,TAACAGGGTTCAGTGAGCTGTT,-0.17
18,TAGCGTAATAACTCAGACCTTT,0.245
19,AAATCTAGCAGGTCCATCTGGC,-0.198
